Hits are enriched below; roughly 2.4% of the tested compounds scored in any of these assays.
Rango complex inh: prevents formation of the Rango-importin beta complex. AID 540263. actives 0.031% (n = 340,000). Rango CFP/YFP FRET sensor + importin beta, 45 min. Q14974. Potency, µM (titrated, usually from 92.2 µM); also: nearly all actives have a fitted effect of over 15% in size
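FRET biosensor (snurportin 1 IBB flanked by EYFP and cerulean), 50 nM, with compound 5 min, then 0.125 microM importin beta in PBS, 1 mM DTT, 0.02% Tween-20, 0.1% BSA. CFP/YFP ratio read after 45 min at room temperature; pre-read flags interference.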
ClpP mod: qHTS Assay for Activators of ClpP; ATP-dependent Clp protease proteolytic subunit (Bacillus subtilis (strain 168)), P80244; purified B. subtilis ClpP, FRET peptide cleavage, 20 min; Potency, µM (highest dose often 57.5 µM); actives 1.9% (n = 340,000); active = well fitted falling curve with a large enough effect; inconclusive = small, poorly fitted or top-dose-only effect; inactive = no such curve, though single readings can be large or run the other way; also: the source files actives as falling curves though it sought activators and does not explain the sign; nearly all actives have a fitted effect of over 65% in size
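FRET quenching reversal measured ClpP activation: 10 microg/mL B. subtilis ClpP at pH 8 with the FRET-FV decapeptide, read at 430 nm after 320 nm excitation. The 20-min minus 0-min signal was scaled between DMSO/no-enzyme wells and ADEP (5.8 microM final).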
Rango release inh: prevents RanGTP from dissociating the Rango-importin beta complex; Potency, µM (series often up to 46.1 µM); Biochemical FRET Rango-importin beta, RanGTP-induced dissociation; actives 0.071% (n = 340,000); also: nearly all actives have a fitted effect of over 45% in size
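FRET read at 45 min, room temperature: inhibitors block the CFP/YFP signal rise when RanGTP (0.6 uM Ran, 2 mM GTP, 0.2 uM RCC1) frees Rango (0.1 uM) from importin beta (0.25 uM). Pre-read after 5 min compound exposure flags interference.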
ALOX12 inh: inhibitors of human 12S-lipoxygenase ALOX12; P18054; purified 12hLO, xylenol orange hydroperoxide absorbance; Potency, µM (top dose mostly 108 µM), usual class: inhibitors; actives 1.1% (n = 580,000); AID 1671190; active = well fitted curve in the direction sought with a large enough effect; inconclusive = small, poorly fitted or top-dose-only effect, or another doubt; inactive = no such curve, though single readings can be large; an effect the other way counts as inactive or inconclusive
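Purified human 12hLO (150 nM final) in 25 mM Hepes, 0.01% Triton X-100, pH 7.0 was preincubated 15 min at room temperature with compound. Then 40 uM arachidonic acid was added, 30 min. Hydroperoxide was read by Fe-XO absorbance ratio 573/405 nm.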
TSG101-PTAP inh: blocks PTAP/TSG101 interaction to inhibit HIV-1 budding. Q99816. Fluorescence polarization, FITC-PTAP peptide / Tsg101 binding. Potency, µM (highest dose often 115 µM), actives largely listed as inhibitors. 340,000 tested, under 10 active; active = well fitted inhibition curve with a large enough effect in the main read-out, with a control signal flat, not every such curve was filed as active; inconclusive = small, poorly fitted or top-dose-only effect, or effect the other way, or a change in a side signal; inactive = no such curve, though single readings can be large or run the other way
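Fluorescence anisotropy tracks displacement of a FITC-tagged PTAP peptide (50 nM) from the Tsg101 binding domain (10 uM), following a 20 min room-temperature incubation at pH 7.5.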
TDP1 block: inhibitors of human tyrosyl-DNA phosphodiesterase TDP1; actives 0.28% (n = 350,000); AID 485290; recombinant TDP1, AlphaScreen DNA substrate cleavage; Potency, µM (highest dose often 130 µM), hits mostly inhibitors; Q9NUW8; active = well fitted curve in the direction sought with a large enough effect; inconclusive = small, poorly fitted or top-dose-only effect, or another doubt; inactive = no such curve, though single readings can be large; an effect the other way counts as inactive or inconclusive; also: nearly all actives have a fitted effect of over 40% in size
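Steps: enzyme plus compound, 15 min RT; add biotin/phosphotyrosine-FITC oligonucleotide (15 nM final), react 5 min; add donor/acceptor beads (10 ug/ml final), 10 min; read AlphaScreen. Tdp1 at 1 nM final.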
A number is an active result; i = inactive; ? = inconclusive; nt = not tested or not shown; ! = not active in a repeat; [ ] = another dose, or the depositor's remark. Unless noted, calls follow the shape of the full dose curve.

SMILES | Rango complex inh | ClpP mod | Rango release inh | ALOX12 inh | TSG101-PTAP inh | TDP1 block
O=c1oc(/C=C/c2ccc([N+](=O)[O-])s2)nc2ccccc12 | ? | i | 9.2µM | nt | i | i
O=C1C2C(c3ccccc3)=NN(c3ccccc3)C2C(=O)N1c1ccccc1 (configuration not stated) | i | 28µM | i | i | i | i
O=C(NCc1ccccc1Cl)c1cc2c(s1)-c1ccccc1SC2 | nt | 25µM | nt | i | nt | i
COc1ccc2c(c1)C1=NN(/C(C)=C/C(C)=O)C(c3ccc(F)cc3)C1CC2 (configuration not stated) | i | 20µM | i | ? | i | i
COc1cc(OC)c(C2CC(=O)N3CN(C)CSC3=C2C#N)cc1OC (configuration not stated) | i | i | i | 16µM | i | i
CCN1C(=O)c2cccc3c(S(=O)(=O)N(C(=O)c4cccnc4)c4ccc(OC)cc4)ccc1c23 | ? | 35.5µM | ? | i | i | i
COc1cccc(SCC(=O)c2ccc3c(c2)CCC(=O)N3)c1 | nt | nt | nt | 35.5µM | nt | nt
COc1cccc(NS(=O)(=O)c2ccc3c(c2)CCC(=O)N3)c1 | nt | nt | nt | nt | nt | i
CC(C)(C)c1cc(C(c2cccnc2)N2CCN(CCO)CC2)cc(C(C)(C)C)c1O (configuration not stated) | i | i | i | ? | i | i
S=c1cn[nH]c2ccccc12 | i | i | i | 40µM | i | nt
NS(=O)(=O)c1cc(C(=O)NC2CCSc3ccccc32)ccc1Cl (configuration not stated) | i | nt | i | ? | i | 1.3µM
CNC(=S)NNC(=O)Cc1ccc(OC)cc1 | i | 28µM | i | i | i | nt
Nc1nc(-c2ccccc2)nc2sc3c(c12)CCCC3 | i | 32µM | i | i | i | i
Cc1ccc(NC(=O)C2=C(c3ccccc3)NC(=S)NC2c2ccc(Cl)cc2)cc1 (configuration not stated) | nt | nt | nt | 35.5µM | nt | nt
Brc1ccc(-c2cc3ccccn3c2)cc1 | nt | nt | nt | 14µM | nt | nt
Cc1ccc(C(=O)N2CCc3sc(C(=O)NCc4ccc(F)cc4)cc3C2)cc1 | nt | nt | nt | i | nt | nt
Cc1ccc(-c2ccc(N)nc2)c2cccnc12 | nt | nt | nt | i | nt | nt
COc1ccc(CCN2CCCC(CN(C)C(=O)c3ccoc3C)C2)cc1 (configuration not stated) | i | i | i | i | i | i
Cc1cc2oc(=O)c3c(c2cc1OCc1nn[nH]n1)CCCC3 | i | 25µM | i | i | i | i
CCOc1ccc(C(=O)NC(=S)Nc2ccccc2N2CCCCC2)cc1[N+](=O)[O-] | i | i | i | ? | i | i
CCC1Oc2ccc(NC(=O)Cc3ccccc3)cc2CN(Cc2ccccc2)C1=O (configuration not stated) | nt | nt | nt | i | nt | nt
O=C(NCc1ccco1)c1cc2cc(Br)ccc2[nH]1 | nt | nt | nt | 32µM | nt | nt
N#Cc1c(-c2ccccc2Cl)cc(C2CC2)nc1N | ? | ? | i | ? | i | i
CN1C(=O)C2(c3ccccc31)C1CCCC=C1C(C#N)=C(N)C2(C#N)C#N (configuration not stated) | ? | i | ? | 45µM | i | i
Cc1cc(=O)n2c(nc3ccccc32)[nH]1 | i | 14.1µM | i | i | i | i
SMILES | Rango complex inh | ClpP mod | Rango release inh | ALOX12 inh | TSG101-PTAP inh | TDP1 block
COCCN=c1scc(-c2ccco2)n1/N=C/c1ccc(O)c(O)c1O | ? | nt | ? | ? | i | i
O=C(Cc1ccsc1)N1CCC2(CC1)N=C(c1cccc(Br)c1)NO2 | nt | nt | nt | i | nt | nt
Clc1ccccc1-c1nnc2sc(-c3ccco3)nn12 | i | i | i | i | i | i
O=C(CCCCCn1c(=O)[nH]c2ccccc2c1=O)NCCc1ccccc1 | nt | 32µM | nt | ? | nt | i
COc1ccc(C(=O)N2CCCN(c3cc(-c4ccc(C)c(C)c4)[nH]n3)CC2)c(OC)n1 | nt | nt | nt | i | nt | nt
O=C(Cc1ccccc1)Nc1nnc(-c2cccc([N+](=O)[O-])c2)s1 | i | 31.6µM | i | i | i | i
COc1ccccc1N1CCN(C(c2ccc(F)cc2)c2nnnn2C(C)C)CC1 (configuration not stated) | i | 18µM | i | i | i | i
O=C(O)c1nn(-c2ccccc2)nc1-c1nn(-c2ccccc2)nc1C(=O)O | i | 25.1µM | i | ? | i | i
COc1ccc(CC(C(=O)Nc2ccc(OC)cc2)c2nn[nH]n2)cc1 (configuration not stated) | i | i | i | 4.5µM | i | i
NC(=O)c1nnn([C@H]2CCN3C(=O)[C@@H](Cc4c[nH]c5ccccc45)NC(=O)[C@@H]3C2)c1C(N)=O | nt | nt | nt | i | nt | nt
Cc1ccc(C(=O)NCCn2ccn3nc(-c4ccc(F)cc4)cc3c2=O)cc1F | nt | nt | nt | i | nt | nt
CCC(=O)NC(c1ccc(C)cc1)c1cc([N+](=O)[O-])c2cccnc2c1O (configuration not stated) | i | i | i | 11µM | i | i
Cc1cccc(N2CCN(S(=O)(=O)c3ccc4c(c3)NC(=O)CO4)CC2)c1C | i | i | i | i | i | i
COc1ccc(OC)c(S(=O)(=O)Nc2ccc(-c3ccc(N4CCC(C)CC4)nn3)cc2)c1 | nt | nt | nt | 8.9µM | nt | nt
Cc1ccc2nc(Cl)c3cc(C(=O)N(CCN(C)C)Cc4ccco4)sc3c2c1 | i | 25µM | i | i | i | i
S=c1[nH]nc(CSc2nc3ccccc3s2)n1Cc1ccccc1 | ? | i | i | ? | i | i
Nc1nc(COc2ccccc2C(=O)NCc2ccccc2)nc(Nc2ccccc2)n1 | nt | nt | nt | i | nt | nt
CCCC(=O)Nc1sc(Cc2ccccc2)c(C)c1C(N)=O | i | i | i | ? | i | i
Cn1c(COc2cccc3cccnc23)nnc1SCC(=O)O | i | i | i | 7.94µM! | i | i
COc1ccccc1-n1cnnc1SCC(=O)NC(C)c1ccc(-c2ccccc2)cc1 (configuration not stated) | nt | nt | nt | 1.6µM | nt | nt
COCCCNC(=O)C1CCN(C(=O)c2nnn3c2COC(c2ccc(C)cc2)C3)CC1 (configuration not stated) | nt | nt | nt | i | nt | nt
CCOc1ccc(NC(=S)Nc2ccc(OCC)cc2)cc1 | i | nt | i | ? | i | i
CCOC(=O)N1CCN(C(=O)COC(=O)c2ccccc2NCCO)CC1 | i | 7.9µM | i | i | i | i
Cc1cccc(-c2cc3nc(C)cc(NCCCN(C)C)n3n2)c1 | ? | 32µM | i | i | i | i
O=C(CCC1CCCN(S(=O)(=O)c2ccccc2)C1)N1CCc2ccccc2C1 (configuration not stated) | nt | nt | nt | i | nt | nt
Cc1ccc(C(=O)Nc2nnc(NC(=S)Nc3ccccc3)s2)cc1 | i | i | i | 40µM | i | nt
